± gives the standard deviation of the averaged measurements. The full ranking holds about 25,000 sequences; the median of “ln(normalized median fluorescence intensity)” is about 7.9, and the highest 2% start at about 11. What follows is part of a selection rich in the highest values, with near analogues and random picks from the rest.

This note sets out measurements from the supplement of paper PMC11417369.

This assay concerns PfAP2-I AP2 domain 3 (GST-tagged). Briefly: gcPBM binding intensity (ln(normalized median fluorescence intensity)); higher = stronger DNA binding. The procedure, abridged: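 Binding intensity is defined as the maximum Masliner-normalised natural-log median intensity across replicate spots for either probe orientation. It was measured on an Agilent 4 × 180k array of primer-extended double-stranded 36-bp intergenic genomic probes and negative controls, to which GST-tagged P. falciparum DNA-binding domains made in E. coli were applied for 1 h in 1× PBS with 1% milk, 0.2 mg/ml BSA, 0.5% salmon testes DNA and 0.03% Triton X-100. Detection was by Alexa488 anti-GST antibody and scanning at 488 nm.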
For “GTACATTATATATATACACACATACATAATAAAGAA [CACACA_site5528]”, the “gcPBM binding intensity (ln)” value was 8.12 ± 0.23. As for “TTTTATGCATGTGAAGTGCAAAATAAAAAATAAAAT [GTGCAC_site9612]”, the figure is 10.8 ± 0.4. Under “AAATAATTATTTATCACACATATGTATTTATATATA [CACACA_site4589]” stands 7.66 ± 0.43; under “ATGTAGATATATATATGTACTAATTAGTAGTTTACG [XGTACX_site6275]”, 8 ± 0.41. In the case of “TAATATAAAGAAATATCAATAATTTGGGCAAATGCC [GTGCAC_negctrl_site621]”, the “gcPBM binding intensity (ln)” value worked out at 7.53 ± 0.45. Under “TTTATCATGAACAGAAGTACATTTATATCAATGTCT [XGTACX_site6470]” stands 7.5 ± 0.47; under “TTTTCTCTAAAAAGGTGTACAACTAATAATGCACTG [XGTACX_site6074]”, 11.4 ± 0.31; under “TATATATTATATATATGTACATATTGTTGTGTATAT [XGTACX_site767]”, 7.92 ± 0.43. Under “TATAATGTATGTAGTGCACACCTCTATAATATATTA [CACACA_site8560]” stands 10.9 ± 0.64. “TAAATATAAAAATGCACACACACAAAAAAAAAAAAA [CACACA_site895]”: the “gcPBM binding intensity (ln)” value was determined as 8.88 ± 0.085. As for “ATATAAATACGGTGTGCACACACATAATATATATAT [CACACA_site2271]”, the figure is 9.52 ± 0.26. Consider “TACCTTTTTTGTTTTATGCACACCATATAACCAAGG [CACACA_site30]”, for which the “gcPBM binding intensity (ln)” value came to 10.3 ± 0.33. Under “ATTAATAAAAAATTTTAAAAAATAAATAAAATAAAA [TGCATGCA_negctrl_site113]” stands 7.58 ± 0.42. For “AAAAAAAAACACGCATGTACATAAAAATAATCATAC [XGTACX_site1086]”, the “gcPBM binding intensity (ln)” value was found to be 7.96 ± 0.57. Under “TCATAAACATTATGCACACAAAAATAAAAAAAAATA [CACACA_site1115]” stands 9.8 ± 0.56; under “GTTATAAACAAAATAAATATATGAATATATAATAAT [XGTACX_negctrl_site96]”, 7.46 ± 0.5; under “CCCTTTTATTAAAATTCACACACATAAATTTTTATA [CACACA_site8611]”, 8.06 ± 0.41.

Regarding “TAATAACTACAAAAAAAAAAGAAAAATAGAAAAAGG [CACACA_negctrl_site1102]”, the “gcPBM binding intensity (ln)” value was 7.75 ± 0.67. Under “AATATAATATATTGCACACAAAAAGTGAATTATTCT [CACACA_site1684]” stands 10.2 ± 0.4; under TACCCTTGCATGTAGGTGCAATTTTTTTTTTTTTTT, 10.6 ± 0.35; under TAAATATATATATAAGTGCATTATATATATATATAA, 11.2 ± 0.57. Under ATTATTAATAATTGTGTGCACAAATATTTATATGCT stands 10.815 ± 0.007; under “TAAATCACAAAATTATGTACTAAGAAGGAGCAACAT [XGTACX_site6742]”, 8.05 ± 0.45. Under “AATATATATAAAAAAGTGCATTAGGATAACCATATA [GTGCAC_site9590]” stands 11.2 ± 0.57. With “CATCATAGAGTGGAGTGTACAAATATGTCAACATAT [XGTACX_site2264]”, the “gcPBM binding intensity (ln)” value was found to be 7.99 ± 0.55.

With “GAAAAAAAAATATCTTGTACTTACATAACTATTGGT [XGTACX_site5326]”, the “gcPBM binding intensity (ln)” value was 7.61 ± 0.5. Under “AAGGAAAAAACAAATACACACAAAAACGCATTATAA [CACACA_site3466]” stands 7.87 ± 0.71. For TATGGGTTTATATAGGTGCAATATATGTATATATAA, the “gcPBM binding intensity (ln)” value is 11.2 ± 0.59.

On to “ATATTTATTTGTTAGTGTACATACATATATATATAT [XGTACX_site1347]”, for which the “gcPBM binding intensity (ln)” value is 9.47 ± 0.4. Under “TCCTTTATTTTTAAAGTGCATATACATGTACATTAT [GTGCAC_site9445]” stands 9.675 ± 0.078; under “ATGAATACAAAATTATACAAAATTATCAAAAGTATG [CACACA_negctrl_site1453]”, 7.5 ± 0.49.

As for “GTTAGGATAGATTAGACATGCACATAAATGCACTTC [TGCATGCA_site561]”, the “gcPBM binding intensity (ln)” value was determined as 11.1 ± 0.34.

As for “AAAATATATACACAAACATGCATATAATAAATAAAT [TGCATGCA_site711]”, the “gcPBM binding intensity (ln)” value was determined as 7.98 ± 0.83. On to “TTTTTTTTTTGTAATTGTACTTTTTTAATACTTCTA [XGTACX_site4195]”, for which the “gcPBM binding intensity (ln)” value is 7.74 ± 0.82. Take “TTATGTTCATTATATGCACACATATATATAAATGTA [CACACA_site8947]”: the “gcPBM binding intensity (ln)” value came to 9.11 ± 0.071. Under “TGTCCAATTTTTTATCGTACATAATATATAAATAAA [XGTACX_site1705]” stands 8.01 ± 0.33; under “TTTTCCATAAGAATTACACACAGAAAGGATAAGTAT [CACACA_site105]”, 8.04 ± 0.73; under “ACTTTTATTCGCTTACGTACATATATTATATATTAT [XGTACX_site4459]”, 8.75 ± 0.55. As for “ATAAATATTATTTTACGTACATATTTATGAAGTATT [XGTACX_site8746]”, the figure is 7.92 ± 0.29; as for “AATATTATTATTATTACACACACAATTATATTTACC [CACACA_site8061]”, 7.93 ± 0.38; as for “TTTTCATATTATAGTGCACACAAAAATATATATATG [CACACA_site8929]”, 11.5 ± 0.47. As for “TAATGGATTATACGTGCACACATATATACAAATAAA [CACACA_site8116]”, the figure is 10.97 ± 0.035.

In the case of “AAATATAAAGTGCACACACACAAAAAAAGAAAAAAA [CACACA_site6452]”, the “gcPBM binding intensity (ln)” value turned out to be 10.2 ± 0.36. Under “AATATATAATATATATGTACTTATATATAAAAGATA [XGTACX_site7635]” stands 7.8 ± 0.21. As for “CAAAAAACAACAGATCGTACAAAATATTATATATAT [XGTACX_site2285]”, the figure is 8.12 ± 0.67. With “TTTATAGTTTTTAATAGTACACATATTTTTAAGTAT [XGTACX_site5498]”, the “gcPBM binding intensity (ln)” value was determined as 7.89 ± 0.2. As for TATTTATTTTTTTTTGTGCACTTAATATAATCTTAC, the figure is 11.07 ± 0.042; as for “TTTTTTAAAATATGGACACACATATATATATATGTA [CACACA_site2784]”, 7.67 ± 0.3. Under “AAAAAAAAAATTTAGGTGCATACAAATAAATTATAT [GTGCAC_site9521]” stands 10.2 ± 0.48; under “TATAAAAATGTGCACACACACACATATTTATATTTA [CACACA_site6826]”, 9.365 ± 0.007. “TTTATATTAATTGATGTGCACTGAAATATTTGTCCA [GTGCAC_site9655]”: the “gcPBM binding intensity (ln)” value turned out to be 10.3 ± 0.28. As for “TTATATTTAGTATATGCACACTTTATGTTTGTTATT [CACACA_site5163]”, the figure is 9.29 ± 0.21. As for “AAAAAATTAAATAATTACAAAAAAATAAAATAAAAA [GTGCAC_negctrl_site638]”, the figure is 7.5 ± 0.59; as for “TTATTTTTCTTTATTGGTACACACGAAAAAAAAATT [XGTACX_site6482]”, 8.03 ± 0.3; as for “TATGAAGTGCACAATACACACTAATTCTATATAAAT [CACACA_site7269]”, 11 ± 0.71. Under “CATAATACATATAACACACACAATTATACATAAAAT [CACACA_site3233]” stands 7.88 ± 0.33; under “TTTCAAAAAAATAGCTATATTTATATTAATGCACGA [TGCATGCA_negctrl_site63]”, 11.9 ± 0.45. “TAAAAGAAATAAGGTGCACACATATACATATATATA [CACACA_site8037]”: the “gcPBM binding intensity (ln)” value was determined as 10.19 ± 0.071.
